Screens from PubChem BioAssay.
The entries come from a sample that favours hits as a whole.
Tgondii IFNg: inhibitors of Toxoplasma gondii growth with IFN-gamma; Toxoplasma gondii growth in IFN-gamma-treated host cells; hits give low values; activity change, negative = inhibition, % (concentration not given with the values); actives 3.8% (n = 69,000); AID 1259416; in the data active = activity change below about -70%, passing the limit was not always enough;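 also: host cells are HeLa cells infected with Toxoplasma gondii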
Numbers without * were called inactive; i = inactive; ! = a repeat was not active.

SMILES	Tgondii IFNg
C[C@H](CO)N1C[C@H](C)[C@@H](CN(C)C(=O)Nc2ccccc2F)Oc2cc(Br)ccc2S1(=O)=O	46
CCCNC(=O)N(C)C[C@@H]1Oc2cc(C#C[C@@H](C)O)ccc2S(=O)(=O)N([C@@H](C)CO)C[C@@H]1C	-55
COc1ccc(Cn2cc(C(=O)N3CCCC3c3nc(C(C)C)no3)nn2)cc1 (stereo unspecified)	0
O=C(O)CSc1nc(Nc2ccccc2)nc(N2CCOCC2)n1	-31
Cc1ccc(-c2nnn(CC(=O)Nc3ccc(N4CCCS4(=O)=O)cc3)n2)cc1	5
COc1ccc(S(=O)(=O)Nc2ccc3c(c2)C(=O)N([C@@H](C)CO)C[C@H](C)[C@H](CN(C)Cc2ccc(C(F)(F)F)cc2)OCCCC[C@H](C)O3)cc1	-107*
CCN1CCN(C)C2(CCN(C(=O)c3cnc[nH]3)CC2)C1=O	-8
C[C@H]1CN([C@@H](C)CO)S(=O)(=O)c2ccc(C#CC(C)(C)O)cc2O[C@H]1CN(C)Cc1ccc(F)cc1	-32
O=C(Cc1ccc(F)cc1)N1CCC2(CC1)Nc1ccc(Cl)cc1-n1cccc12	-59
CC12NC(=S)NC(c3cc(Br)ccc3O1)C2C(=O)Nc1ccccc1 (stereo unspecified)	36
C[C@H]1O[C@@H](n2cc(F)c(=O)[nH]c2=O)[C@H](O)[C@@H]1O	-91*
O=C(Nc1ccc(OC(F)(F)F)cc1)OCc1ccc(C#Cc2ccccc2)s1	-83*
O=C(c1cc2n(n1)CCN(C(=O)C1COCCO1)C2)N1CCCC1 (stereo unspecified)	-28
CCOC(=O)c1cc(-c2nc(-c3ccccc3)cs2)c(C)nc1C(F)(F)F	-36
CCCC(NC1CCN(C(=O)OCC)CC1)c1nccn1C (stereo unspecified)	9
COC(=O)Nc1cc(C)n(-c2ccccc2)n1	-44
COc1ccc(-c2nc(C)c(CCNC(=O)c3cccs3)s2)cc1	i
COc1ccc(F)c(F)c1C(=O)c1cnc(NC2CCN(S(C)(=O)=O)CC2)nc1N	-76*
COc1ccc(S(=O)(=O)N(C)C[C@@H]2OCCCC[C@H](C)Oc3ccc(NC(=O)Cc4ccccc4)cc3C(=O)N([C@H](C)CO)C[C@@H]2C)cc1	-92*
COc1cccc(C2CCN(c3ncnc4c3CCNC4)C2)c1OC (stereo unspecified)	-72*
CNC[C@H]1OCCCC[C@@H](C)Oc2ccc(NC(=O)Nc3ccc(OC)cc3)cc2C(=O)N([C@@H](C)CO)C[C@@H]1C	-13
Cc1ccn2c(C(=O)N(C)Cc3nc(C4CC4)no3)c(C)nc2c1	-4
CN1CCC=C(CCNC(=O)C23CC4CC(CC(C4)C2)C3)C1	-3
CCc1cccc(NC(=O)Cn2ncc3c(N4CCN(c5ccccc5)CC4)ncnc32)c1	-82*
CCOC(=O)c1cc(C#N)c(Sc2nnc(SC)s2)nc1C(F)(F)F	-32
SMILES	Tgondii IFNg
Oc1ccc([C@H]2COc3cc(O)ccc3C2)cc1	-73*!
CC(=O)C(C)(C)OC(=O)NCc1cccs1	32
Cc1cc(C(=O)Nc2cccc(NC(=O)Cc3ccccc3)c2)n[nH]1	-75*
Cc1c(C(=S)Nc2ccccc2Cl)sc2ccccc12	i
CN1C(=O)c2cc(NC(=O)c3cccc(F)c3)ccc2OC[C@H]2O[C@H](CC(=O)NCc3ccccc3Cl)CC[C@@H]21	-39
CCO[C@H]1CC[C@@H]2[C@@H]1OCCN2C(=O)c1ccc2ccccc2c1	-4
O=c1nc2c(cnn2-c2ccccc2)c2n1CCN2	2
Cc1ccccc1C1(O)CCN(C(=O)CCc2n[nH]c3c2CCCC3)C1 (stereo unspecified)	0
Cc1ccc(S(=O)(=O)N(C)C[C@H]2OCCCC[C@H](C)Oc3ccc(NC(=O)c4ccncc4)cc3C(=O)N([C@@H](C)CO)C[C@H]2C)cc1	75
CC(C)OCCCNC(=O)c1nc(-c2ccc(Cl)cc2)n2c1CCCCC2	-47
CCO[C@H]1CN(S(=O)(=O)c2cccnc2)[C@H]2CCCO[C@@H]12	-4
Cc1oc(-c2ccc(C(=O)N3CCC(C(N)=O)CC3)cc2)nc1CN1CCN(c2ccccc2)CC1	56
Cc1ccc(-c2nc3c(s2)CN(S(=O)(=O)c2ccccc2C)CC3)cc1	-90*
CC(C)CNC(=O)c1cc2c(s1)CCN2C(=O)C1CC1	-3
CCn1c(=O)c(-c2nc(-c3ccncc3)no2)c(O)c2ccccc21	34
CCOc1cccc(C2c3[nH]c4ccccc4c3CCN2C(=O)C2CCC2)c1 (stereo unspecified)	483
CC(C)N(C)Cc1ncn2c1CN(C(=O)c1ccno1)CCC2	2
Cc1cccc2[nH]c(CNC(=O)c3c4c(nn3C)CCCC4)nc12	-2
CO[C@H]1CN(C)C(=O)c2ccc(NC(=O)c3nc4ccccc4s3)cc2OC[C@@H](C)N(Cc2cccnc2)C[C@@H]1C	16
COc1ccc(NC(=O)CN2CCC3(CC2)N=C(c2cccc(C)c2)C(=O)N3)c(OC)c1	62
CCOC(=O)c1cc(-c2ccnn2S(=O)(=O)c2cccc(C(F)(F)F)c2)on1	-62
Cc1onc(-c2c(F)cccc2Cl)c1-c1nnc(-c2ccc(C(F)(F)F)cc2)o1	-99*
CCn1nc(C)cc1-c1nnc(SC)n1-c1ccccc1	24
c1csc(-c2nc(N3CCCCC3)no2)c1	21
CC(C)CC(=O)Nc1ccc(S(=O)(=O)N2CCC3(CC2)Nc2ccccc2-n2cccc23)cc1	1
CC1CC(C)CN(C(=O)c2nc(-c3cccc(F)c3)n3c2CCCCC3)C1 (stereo unspecified)	-54
